Results: PubChem BioAssay AID1159580 (chemical genetic matrix, 2015)
Among all 5,500 compounds or so, about 2,000 (36%) were called active. Another 18% or so got no clear call; they are omitted. No stated cut-off is given here; in the data, active means normalized growth mostly below about 0.91 (no sharp cut-off); inconclusive means no clear call, values can overlap the other calls; inactive means mostly above about 0.92. The list shows a part of the results.

Experiment: chemical genetic growth profiling, strain panel (AID 1159580);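 further: tested at 20 µM; growth read once vehicle control cultures reached saturation at 30 °C; 1 = growth at the plate median or of vehicle wells; lower values mean less growth of the strain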
Details: growth OD

Measured: normalized growth

CCc1cc(C(N)=S)ccn1
inactive: S. cerevisiae deletion strains, locus YJR066W, strain TOR1, hits give low values 1 | S. cerevisiae deletion strains, locus YKL009W, strain mrt4, hits give low values 0.966 | S. cerevisiae deletion strains, locus YKL068W, hits give low values 0.975 | S. cerevisiae deletion strains, locus YKL085W, strain MDH1 (second series), hits give low values 0.964 | S. cerevisiae deletion strains, locus YKL085W, strain MDH1, hits give low values 0.964 | S. cerevisiae deletion strains, locus YKL160W, strain elf1, hits give low values 1.05 | S. cerevisiae deletion strains, locus YKL190W, strain CNB1, hits give low values 0.991 | S. cerevisiae deletion strains, locus YKR001C, strain vps1, hits give low values 0.955 | S. cerevisiae deletion strains, locus YKR026C, strain gcn3, hits give low values 1 | S. cerevisiae deletion strains, locus YKR091W, strain srl3, hits give low values 1.01 | S. cerevisiae deletion strains, locus YLL001W, strain dnm1, hits give low values 1.04 | S. cerevisiae deletion strains, locus YLL026W, hits give low values 1 | S. cerevisiae deletion strains, locus YLL041C, strain sdh2, hits give low values 1 | S. cerevisiae deletion strains, locus YLR027C, strain aat2, hits give low values 0.987 | S. cerevisiae deletion strains, locus YLR039C, strain RIC1, hits give low values 0.939 | S. cerevisiae deletion strains, locus YLR058C, strain SHM2, hits give low values 0.978 | S. cerevisiae deletion strains, locus YLR102C, strain apc9, hits give low values 0.994 | S. cerevisiae deletion strains, locus YLR113W, strain HOG1, hits give low values 1.04 | S. cerevisiae deletion strains, locus YLR221C, strain rsa3, hits give low values 1.02 | S. cerevisiae deletion strains, locus YLR258W, strain gsy2, hits give low values 1 | S. cerevisiae deletion strains, locus YLR262C, strain YPT6 (second series), hits give low values 1.04 | S. cerevisiae deletion strains, locus YLR262C, strain YPT6, hits give low values 0.937 | S. cerevisiae deletion strains, locus YLR268W, strain sec22, hits give low values 0.977 | S. cerevisiae deletion strains, locus YLR320W, strain mms22, hits give low values 1.04 | S. cerevisiae deletion strains, locus YLR330W, strain CHS5, hits give low values 0.984 | S. cerevisiae deletion strains, locus YLR342W, strain FKS1 (second series), hits give low values 1.03 | S. cerevisiae deletion strains, locus YLR342W, strain FKS1, hits give low values 1.01 | S. cerevisiae deletion strains, locus YLR357W, strain rsc2, hits give low values 0.99 | S. cerevisiae deletion strains, locus YLR370C, strain arc18, hits give low values 1 | S. cerevisiae deletion strains, locus YLR371W, strain rom2, hits give low values 0.991 | S. cerevisiae deletion strains, locus YLR384C, strain iki3, hits give low values 1 | S. cerevisiae deletion strains, locus YLR418C, strain cdc73, hits give low values 0.999 | S. cerevisiae deletion strains, locus YML016C, strain PPZ1, hits give low values 0.99 | S. cerevisiae deletion strains, locus YML032C, strain rad52, hits give low values 0.973 | S. cerevisiae deletion strains, locus YML120C, strain ndi1, hits give low values 1.02 | S. cerevisiae deletion strains, locus YML124C, strain tub3, hits give low values 0.987 | S. cerevisiae deletion strains, locus YMR058W, strain fet3, hits give low values 1.01 | S. cerevisiae deletion strains, locus YMR078C, strain ctf18, hits give low values 0.978 | S. cerevisiae deletion strains, locus YMR125W, strain sto1, hits give low values 1 | S. cerevisiae deletion strains, locus YMR129W, hits give low values 0.996 | S. cerevisiae deletion strains, locus YMR205C, strain PFK2, hits give low values 1.07 | S. cerevisiae deletion strains, locus YMR223W, strain ubp8, hits give low values 1.03 | S. cerevisiae deletion strains, locus YMR231W, strain pep5, hits give low values 1 | S. cerevisiae deletion strains, locus YMR263W, strain SAP30, hits give low values 0.982 | S. cerevisiae deletion strains, locus YMR307W, strain GAS1, hits give low values 1.06 | S. cerevisiae deletion strains, locus YNL067W, strain RPL9B, hits give low values 0.954 | S. cerevisiae deletion strains, locus YNL071W, strain lat1, hits give low values 1.01 | S. cerevisiae deletion strains, locus YNL128W, strain TEP1, hits give low values 0.985 | S. cerevisiae deletion strains, locus YNL183C, strain NPR1, hits give low values 0.999 | S. cerevisiae deletion strains, locus YNL209W, strain ssb2, hits give low values 1.01 | S. cerevisiae deletion strains, locus YNL233W, strain BNI4, hits give low values 0.963 | S. cerevisiae deletion strains, locus YNL248C, strain rpa49, hits give low values 1 | S. cerevisiae deletion strains, locus YNL250W, strain rad50, hits give low values 0.964 | S. cerevisiae deletion strains, locus YNL271C, strain bni1, hits give low values 0.971 | S. cerevisiae deletion strains, locus YNL298W, strain CLA4, hits give low values 0.978 | S. cerevisiae deletion strains, locus YNL307C, strain MCK1, hits give low values 0.985 | S. cerevisiae deletion strains, locus YNL322C, strain KRE1 (second series), hits give low values 1.03 | S. cerevisiae deletion strains, locus YNR049C, strain mso1, hits give low values 1 | S. cerevisiae deletion strains, locus YNR052C, strain pop2, hits give low values 0.993 | S. cerevisiae deletion strains, locus YOL006C, strain TOP1, hits give low values 0.995 | S. cerevisiae deletion strains, locus YOL012C, strain htz1 1.05 | S. cerevisiae deletion strains, locus YOL147C, strain pex11, hits give low values 0.988 | S. cerevisiae deletion strains, locus YOR001W, strain rrp6, hits give low values 0.965 | S. cerevisiae deletion strains, locus YOR061W, strain CKA2, hits give low values 0.96 | S. cerevisiae deletion strains, locus YOR069W, strain VPS5, hits give low values 0.998 | S. cerevisiae deletion strains, locus YOR070C, strain gyp1, hits give low values 1.01 | S. cerevisiae deletion strains, locus YOR080W, strain dia2, hits give low values 0.998 | S. cerevisiae deletion strains, locus YOR083W, strain WHI5, hits give low values 1.05 | S. cerevisiae deletion strains, locus YOR106W, strain vam3, hits give low values 1.06 | S. cerevisiae deletion strains, locus YOR136W, strain idh2, hits give low values 0.984 | S. cerevisiae deletion strains, locus YOR144C, strain elg1, hits give low values 0.985 | S. cerevisiae deletion strains, locus YOR184W, strain ser1, hits give low values 1.01 | S. cerevisiae deletion strains, locus YOR231W, strain MKK1, hits give low values 1.07 | S. cerevisiae deletion strains, locus YOR265W, strain rbl2, hits give low values 1.03 | S. cerevisiae deletion strains, locus YOR270C, strain vph1, hits give low values 1.03 | S. cerevisiae deletion strains, locus YOR290C, strain snf2, hits give low values 1.01 | S. cerevisiae deletion strains, locus YOR316C, strain cot1, hits give low values 0.981 | S. cerevisiae deletion strains, locus YPL051W, strain arl3, hits give low values 0.998 | S. cerevisiae deletion strains, locus YPL078C, strain atp4, hits give low values 1.01 | S. cerevisiae deletion strains, locus YPL106C, strain sse1, hits give low values 1.02 | S. cerevisiae deletion strains, locus YPL240C, strain hsp82, hits give low values 0.982 | S. cerevisiae deletion strains, locus YPL256C, strain CLN2, hits give low values 1.15 | S. cerevisiae deletion strains, locus YPR119W, strain clb2, hits give low values 0.986 | S. cerevisiae deletion strains, locus YPR141C, strain kar3, hits give low values 0.974 | S. cerevisiae deletion strains, locus YPR163C, strain tif3, hits give low values 0.986 | S. cerevisiae deletion strains, locus YPR167C, strain met16, hits give low values 0.989 | S. cerevisiae deletion strains, strain wtn01, hits give low values 0.995 | S. cerevisiae strains, strain wild type, hits give low values 0.986
